Screens as filed in PubChem.
Compounds with a hit are over-represented: about 12% of the library has one in this group of screens.
Shiga toxin inh – Shiga toxin inhibition. 290,000 tested, 9.2% active. inhibition, % at 38.7 µM. Vero cells, Shiga toxin protein synthesis inhibition reporter; in the data active = inhibition mostly above about 28%, no sharp cut-off; inactive = mostly below about 43%; note: 0% is about no effect
NS1 function inh – influenza NS1 inhibition. Potency, µM (highest dose often 46.1 µM), without a hit: at the top dose activity, positive = more growth. 270,000 tested, 0.4% active; note: potency is the fitted concentration of half-maximal effect; actives are rising curves; nearly all actives have a fitted effect of over 50% in size
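S. cerevisiae expressing influenza A NS1, grown in glucose, washed, then diluted 1:100 into pH 6.0 -URA galactose medium with 23 nl compound. Growth recovery read as OD600; NS1-free strain serves as control.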
CHX counter – counter-screen hit for Shiga toxin inhibitors, cycloheximide; cell reporter, cycloheximide protein synthesis inhibition counterscreen; max response, %; 300,000 tested, 12% active; AID 2314; in the data active = max response mostly above about 13%, no sharp cut-off; inactive = mostly below about 14%; note: read at 38.3 µM for the half of the compounds with a filed dose; 0% is about no effect
SARS PLpro yeast – blocks SARS-CoV papain-like protease in a yeast assay | S. cerevisiae expressing SARS-CoV PLpro, growth rescue | Potency, µM (titrated, usually from 32.9 µM), inactives show at the top dose activity, positive = growth rescue, usual class: activators | 330,000 tested, 0.19% active | AID 485353; note: potency is the fitted concentration of half-maximal effect; 0% is about no effect; nearly all actives have a fitted effect of over 55% in size
Starred values were filed as active, the others as inactive; ? = inconclusive; . = no result shown; + = active, no number. Unless noted, calls come from the whole dose curve.

SMILES	Shiga toxin inh	NS1 function inh	CHX counter	SARS PLpro yeast
Cc1ccccc1C(=O)NC(=S)Nc1sc2c(c1C#N)CCC(C)C2 (centres undefined)	28	19%	-3	2%
Cn1c(CNC(=O)c2ccco2)nnc1SCC(=O)N1CCN(c2ccccc2F)CC1	-19	23%	9	2%
COC(=O)c1nc(NC(=S)NC(=O)c2cccs2)sc1C	51*	-6%	23*	-5%
Cc1ccc(NC(=O)Nc2ccc3c(c2)OCO3)nc1	80*	6%	21*	0%
COc1cc(C(=O)NCCOc2ccccc2)cc(OC)c1OC	9	-1%	1	2%
CN(C(=O)CC(NC(=O)c1ccccc1Cl)c1ccccc1)c1ccccc1 (centres undefined)	-3	23%	7	1%
CC(C)(O)C#Cc1ccc(C(=O)Nc2ccc3c(c2)OCO3)s1	107*	?	58*	5%
CN(C)c1ccc(NC(=S)NC23CC4CC(CC(C4)C2)C3)cc1	52*	-10%	44*	1%
CCOC(=O)Cc1csc(NC(=O)Nc2cccs2)n1	48*	9%	37*	2%
COc1ccc(N2CCN(S(=O)(=O)CCNC(=O)C3CCCCC3)CC2)cc1	6	3%	-4	3%
COc1ccc(CCCNC(=O)C2CCC(=O)N(Cc3ccccc3F)C2)cc1 (centres undefined)	27	-1%	31*	3%
O=C(c1ccco1)N1N=C(c2ccccc2)CC1c1ccc2nccnc2c1 (centres undefined)	31	4%	16*	0%
Cc1cc(C(=O)N[C@H](c2ccccc2)[C@@]2(C)C[C@@H]2[C@@H](C)C(=O)Nc2ccc3ccccc3c2)no1	-11	8%	-2	14%
CN(CC(=O)Nc1ccc(F)cc1)C(=O)CN1C(=O)NC2(CCCC2)C1=O	.	.	.	-3%
CCOC(=O)c1ccc([N+](=O)[O-])c(CS(=O)(=O)c2ccc(Cl)cc2)c1	-9	5%	-4	-3%
CCc1ccc(NC(=O)C(=O)NCCOc2ccccc2Cl)cc1	22	.	-5	-4%
COc1cc(/C=C(/C#N)C(=O)Nc2ccccc2)ccc1OCc1ccc(C(=O)O)cc1	36	.	25	-2%
O=C(O)c1ccc(-c2ccccn2)s1	29*	.	45*	0%
CC(C)CCn1nnnc1CN1CCN(C(=O)c2ccco2)CC1	-2	-2%	-6	-1%
Cc1ccc(N=C2NC(=O)C(CC(=O)NCc3ccccc3)S2)cc1C (centres undefined)	12	9%	1	-16%
Cc1occc1C(=O)NNC(=O)CN1C(=O)NC2(CCCCC2)C1=O	.	.	.	-1%
O=C(N/N=C/c1cccc(Oc2ccccc2)c1)c1ccccc1F	+	-68%	73*	-9%
COc1ccc(C(=O)Nc2ccc(N3CCCC3)cc2)cc1OC	51*	1%	34*	-8%
Cc1ccsc1C(=O)Nc1cccc(-n2cnnn2)c1	-2	-9%	10	14%
O=C(Nc1ccc(N2CCCC2)c(Cl)c1)c1cccc(-c2cc3ccccc3oc2=O)c1	-11	?	1	-7%
SMILES	Shiga toxin inh	NS1 function inh	CHX counter	SARS PLpro yeast
CNC(=O)CSc1nc2nn(-c3ccccc3)c(=O)c-2c2n1CCCCC2	-12	0%	-3	5%
Cc1cc(C)n(C(=O)C23CC4CC(CC(C4)C2)C3)n1	-6	-6%	-5	3%
NNC(=O)c1ccc(Cn2cc(Br)cn2)o1	61*	0%	27*	0%
COC(=O)C(NC(=O)c1ccccc1C)(Nc1ncc(S(=O)(=O)c2ccc([N+](=O)[O-])cc2)s1)C(F)(F)F (centres undefined)	5	10%	-2	6%
CC1CCc2c(C(=O)NCC3CCCO3)csc2C1 (centres undefined)	98*	-50%	86*	-7%
Cc1ccc(NC(=O)c2onc(C)c2Cl)cc1	62*	-15%	30*	-9%
Cc1ccc(C)c(NC(=S)c2ccc3ccccc3n2)c1	75*	22%	44*	2%
Cc1ccc(Cl)c(OCC(=O)NCc2ccco2)c1	33	3%	24*	2%
CC(OC(=O)C1CCN(c2ccc(C(F)(F)F)cn2)CC1)C(=O)Nc1cccc([N+](=O)[O-])c1 (centres undefined)	.	.	.	-5%
CC(C)(C)n1ncc2c(=O)n(CC(=O)c3ccccc3)cnc21	81*	-4%	56*	-28%
CC(=O)C1C(c2cccc(F)c2)c2c(n[nH]c2C)CC1(C)O (centres undefined)	-11	-1%	-2	-1%
COc1cc2ccccc2cc1C(=O)Nc1ccc(C)cn1	102*	-12%	48*	-7%
Cc1cccc(CSc2nnc(-c3ccccn3)n2N)c1	36	-12%	18*	-8%
COCCn1c(C)c(C)c2c(NCCc3ccccc3)ncnc21	67*	-7%	25*	0%
C/C(=N/S(=O)(=O)c1ccc(Cl)c(Cl)c1)OCC(C)(C)C	.	0%	.	.
CN(Cc1ccccc1)c1ncnc2c1cnn2-c1ccccc1	98*	-63%	55*	-13%
O=C(CS(=O)(=O)c1ccccc1)N1CCCCCC1	53*	0%	17*	1%
Cc1ccc(N)c(N)c1	157*	.	51*	-1%
c1csc(-c2nc3ccccn3c2NC2CCCCC2)c1	-19	.	-3	-3%
O=C(O)c1ccc(/C=N/NC(=O)c2ccc3c(c2)OCCO3)cc1	22	?	21*	7%
Cc1ccc(C(=O)Nc2ccc3ccccc3n2)cc1	42*	-1%	41*	10%
O=C(N1CCOCC1)N1CCN(CC(O)COc2ccc3ccccc3c2)CC1 (centres undefined)	-16	-3%	-1	2%
Cc1nc(CN(C)Cc2nc(Cc3ccccc3Cl)no2)cs1	12	-2%	2	1%
c1ccc(-c2nnc(-c3ccncc3)o2)cc1	79	-8%	40*	12%
Fc1ccc(-c2cnc[nH]2)cc1	35	-1%	23*	-3%
SMILES	Shiga toxin inh	NS1 function inh	CHX counter	SARS PLpro yeast
CC1Cc2cc(/C=C3/SC(=S)N(C)C3=O)ccc2O1 (centres undefined)	25	6%	25	0%
CCc1ccc(C(c2c(C)nn(-c3ccccc3)c2N)c2c(C)nn(-c3ccccc3)c2N)cc1	-4	-7%	2	-1%
Cc1ccccc1C(=O)NC1CC2CCC(C1)N2Cc1ccccc1 (centres undefined)	-8	4%	0	0%
COc1ccc(-c2nsc(SCC(=O)NCC3CCCO3)n2)cc1 (centres undefined)	65*	.	32*	0%
CN(C)C(=O)CSc1nnc(-c2cccs2)n1-c1ccccc1	-3	-45%	-1	5%
COc1ccc(C2CC(C)(c3ccc(OC)cc3)Nc3ccccc3N2)cc1 (centres undefined)	108*	1%	53*	-2%
Cc1cccc(CCNC(=O)CCNS(=O)(=O)c2cc(Br)cnc2N)c1	-11	-17%	-3	2%
O=C(NCc1ccco1)c1cccc(NC(=O)c2ccccc2)c1	-5	2%	-1	-2%
Cc1ccc(Nc2ncnc3nc[nH]c23)cc1Cl	63*	-60%	50*	8%
Cc1cc(CN(C)C(=O)CCc2nnc(Cc3cccc(C(F)(F)F)c3)o2)on1	58*	1%	33*	-2%
Cc1cnc(CN(C)C(=O)CC2C(=O)NCCN2CCCc2ccccc2)[nH]1 (centres undefined)	-29	2%	10	?
CCN(CC)c1ccc(C=Nc2ccc(C)cc2C)c(O)c1	19	0%	8	0%
